D1 PAM – Potentiators of Human D1 Dopamine Receptor: qHTS; D(1A) dopamine receptor (Homo sapiens), P21728; HEK293 TREx D1 cells, calcium flux, dopamine EC20 potentiation; potentiation, % at 10 µM; hit rate 0.036% among 360,000; AID 504651, 2011; in the data active = potentiation above about 30%; note: 0% is about no effect
Target sequence (P21728 whole entry, looked up): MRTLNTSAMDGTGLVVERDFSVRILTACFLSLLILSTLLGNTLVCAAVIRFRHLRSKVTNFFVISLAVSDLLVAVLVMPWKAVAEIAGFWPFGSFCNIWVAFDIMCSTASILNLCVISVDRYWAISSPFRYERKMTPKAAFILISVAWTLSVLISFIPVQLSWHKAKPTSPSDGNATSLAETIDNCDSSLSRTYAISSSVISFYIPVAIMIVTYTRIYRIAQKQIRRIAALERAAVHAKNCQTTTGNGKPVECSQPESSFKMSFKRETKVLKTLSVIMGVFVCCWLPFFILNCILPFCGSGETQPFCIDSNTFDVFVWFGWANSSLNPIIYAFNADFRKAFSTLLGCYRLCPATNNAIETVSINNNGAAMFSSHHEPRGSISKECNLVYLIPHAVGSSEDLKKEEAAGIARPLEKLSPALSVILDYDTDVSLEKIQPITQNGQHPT
D1 antag – Antagonist of Human D 1 Dopamine Receptor: qHTS. hit rate 3.2% among 360,000. AID 504652, 2011. HEK293 TREx D1 cells, calcium flux, dopamine EC80; hits give low values. activity change, negative = inhibition, % at 10 µM. D(1A) dopamine receptor (Homo sapiens), P21728; in the data active = activity change below about -30%; note: % is set by controls: 0 for no effect and ±100 for the full control effect
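Using tetracycline-induced force-coupled D1 Hek293 cells and a calcium dye, signals were followed for 180 s after compound, then for 180 s after EC80 dopamine, to detect inhibitors.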
D3 antag – qHTS of D3 Dopamine Receptor Antagonist: qHTS; D(3) dopamine receptor (Homo sapiens), P35462; D3R cells, DiscoveRx beta-arrestin luminescence, antagonist mode; hits give low values; max response, negative = inhibition, %; hit rate 2.5% among 360,000; AID 652054, 2013; in the data active = max response below about -50%; note: % is set by controls: 0 for no effect and ±100 for the full control effect
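Cells expressing the human receptor were seeded at 1500 cells/well, incubated overnight at 37 degrees C in 5% CO2, then exposed to library compounds with dopamine controls for 90 minutes at 37 degrees C before luminescent detection.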
D3 ag – qHTS of D3 Dopamine Receptor Agonist: qHTS; D3R DiscoveRx beta-arrestin cells, luminescence, 90 min; max activation, %; hit rate 0.58% among 410,000; AID 652048, 2013; in the data active = max activation above about 30%; note: 0% is about no effect
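Cells at 1500/well, incubated overnight, then treated with pinned compounds (dopamine as control) for 90 min at 37 degrees C. DiscoveRx reagent added for 30 - 60 minutes at room temperature; luminescence read.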
D1 agonist – Allosteric Agonists of the Human D1 Dopamine Receptor: qHTS | D(1A) dopamine receptor (Homo sapiens), P21728 | HEK293 T-REx D1 cells, calcium flux, agonist mode | activation, % at 2 µM | hit rate 1% among 360,000; in the data active = activation above about 30%; note: 0% is about no effect
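Inducible HEK293 T-REx D1 cells, force-coupled to calcium signalling, were plated at 4000 cells/well with tetracycline and held overnight at 30 C. After no-wash calcium dye loading, compound-evoked calcium rise over 180 s flagged agonists.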
* hit, by the source's call; . = no result shown. Hits are enriched below; roughly 6% of the tested compounds scored in any of these assays.

SMILES	D1 PAM	D1 antag	D3 antag	D3 ag	D1 agonist
COc1ccc(NC(=O)Nc2ccccc2OCc2cc(=O)n3ccccc3n2)c(OC)c1	-3.2	-16.3	.	-12.8	-0.9
Cc1ccc2cc(C#N)c(SCC(=O)NCC3CCCO3)nc2c1 (centres undefined)	-4.7	-2.4	-7.4	-8.3	-0.1
CCC(C(=O)NCCc1ccccc1)n1nc(C)c2sc3ccccc3c2c1=O (centres undefined)	-2.4	-2.0	.	-16.0	1.1
c1ccc(COc2cccc(-c3cc4nc(NCCOc5ccccc5)ccn4n3)c2)cc1	.	.	-20.8	-4.1	.
COCCNS(=O)(=O)c1ccc2c(c1)C(=O)c1cc(S(=O)(=O)NCCOC)ccc1-2	-0.6	6.3	11.7	-1.1	0.9
CCSc1nnc2n(-c3cccc(C)c3)c(=O)c3c4c(sc3n12)CCCC4	-2.7	-0.3	.	37.0*	-1.4
CCc1cccc(-n2c(=O)c3cccnc3n2CC(=O)Nc2ccc(F)c(C)c2)c1	-4.4	14.5	.	3.5	6.9
CCc1ccc(-c2cn3c(n2)sc2cc(C(=O)NCCc4ccc(OC)cc4OC)ccc23)cc1	0.0	0.3	.	2.4	-0.3
Cc1ccc2[nH]c(CSc3nnc(NC(=O)c4ccccc4C)s3)cc(=O)c2c1	-2.8	2.0	.	4.0	-0.6
Cc1ccccc1C(=O)Nc1ccc(N2CCN(C)CC2)nc1	-4.2	7.9	-11.3	-1.0	1.3
CCOC(=O)C1=C(C)N(Cc2ccccc2)C(=O)NC1c1ccccc1OS(=O)(=O)c1ccccc1[N+](=O)[O-] (centres undefined)	.	.	0.0	45.6*	.
CC(=O)SC[C@@H](C)C(=O)N1CCC[C@H]1C(=O)N[C@@H](Cc1ccccc1)C(=O)O	.	.	.	-14.1	.
CCOC(=O)[C@H](CCc1ccccc1)N[C@H]1CCCN2CCC[C@@H](C(=O)O)N2C1=O	.	.	.	-11.3	.
O=C(CSc1ccc2nnc(-c3ccncc3)n2n1)Nc1ccc2c(c1)OCO2	-2.5	-3.7	19.6	-1.9	1.7
N#Cc1ccccc1Cn1c(=O)n(-c2cccc(C(F)(F)F)c2)c(=O)c2sccc21	-0.2	6.5	.	0.1	0.9
COc1cccc(CN2CCN(C3CCN(c4ccccc4F)CC3)CC2CCO)c1 (centres undefined)	-7.0	3.3	-110.4*	-32.8	4.4
COc1ccc(S(=O)(=O)N2CCN(CC(=O)Nc3ccc(F)c(F)c3)CC2)cc1	-7.8	-33.1*	16.0	5.0	7.9
Cc1ccc(OCCn2cc(C(=S)N3CCCC3)c3ccccc32)cc1C	1.6	5.3	-54.1*	1.1	4.7
CC12CCC(C(=O)N(CCCCN3CCN(Cc4ccccc4)CC3)C1=O)C2(C)C (centres undefined)	-8.6	2.0	-74.3*	-11.0	1.1
COc1cccc(-c2ccc3c(N)c(C(=O)Nc4cc(C(F)(F)F)ccc4OC)sc3n2)c1	-1.1	-35.5*	.	-6.9	4.2
O=C(NCc1ccc(F)cc1)C1CCN(C(=O)c2ccc(-n3ccc4ccccc43)s2)CC1	-5.0	-31.4*	.	0.7	2.5
CC1(C(=O)NC2CCN(Cc3ccccc3)CC2)CCN1Cc1ccc(OC(F)(F)F)cc1 (centres undefined)	.	.	-65.4*	-13.3	.
O=C(Nc1cccc(F)c1)N1CCC(n2c(=O)[nH]c3ccccc32)CC1	3.9	20.8	-18.9	-38.3	2.7
CC(COc1ccccc1)N1CCC(CO)(Cc2ccccc2)CC1 (centres undefined)	-2.1	19.5	-88.9*	-9.1	13.9
c1ccc(CC2CCN(c3ncnc4sccc34)CC2)cc1	-7.5	-28.5	34.3	5.7	37.7*
O=[N+]([O-])c1cccc(-c2ccc(C(=S)N3CCOCC3)o2)c1	-1.7	-34.7*	3.3	8.7	-0.4
O=C(CC(=O)Nc1ccccc1[N+](=O)[O-])Nc1ccccc1[N+](=O)[O-]	-7.3	-34.1*	-63.9*	-10.1	11.4
CCN(CC)c1ccc(C(=O)NCc2ccc3c(c2)CCN3C(=O)c2ccc(F)cc2)cc1	-0.1	-4.8	.	-4.2	4.6

Assay outcomes deposited in PubChem by National Center for Advancing Translational Sciences (NCATS).
